Records with an inconclusive call do not appear. Entries that show only a call come without a potency. Unmarked numbers belong to inactive results. Calls of active or inactive are those of the source. Calls follow the shape of the dose curve; as a rule, active = well fitted curve in the direction sought with a large enough effect; inconclusive = small, poorly fitted or top-dose-only effect, or another doubt; inactive = no such curve, though single readings can be large; an effect the other way counts as inactive or inconclusive.
Key:
[1] = system: MKL-2; test: qHTS assay to identify novel small-molecules to repurpose for Merkel cell carcinoma treatment (AID 1296009); settings: MCC and control cell lines, CellTiter-Glo viability, 72 h; series mostly up to 46 µM; also: nearly all actives have a fitted effect of over 60% in size; also: potency is read from the fitted curve at half-maximal effect
Method in brief: (§1)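 Dose-response viability screen; 72 hr exposure at 37 degree celsius; CellTiter-Glo added, 10 min room temperature, luminescence read; RLUs scaled between no-cell and DMSO wells.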

[2] = system: UISO; test: as above; settings: MCC and control cell lines, CellTiter-Glo viability, 72 h; series mostly up to 46 µM
Method in brief: as §1

[3] = system: WaGa; test: as above; settings: MCC and control cell lines, CellTiter-Glo viability, 72 h; series mostly up to 46 µM
Method in brief: as §1

[4] = system: C33A; test: Primary qHTS to identify gynecologic anti-cancer compounds using libraries of approved drugs and bioactive compounds (AID 1345084); settings: Gynecologic cancer cell panel viability, ATPlite luminescence, 48 h; series mostly up to 57.5 µM; also: nearly all actives have a fitted effect of over 55% in size
Method in brief: (§2)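 Cytotoxicity screen measuring ATP content by luciferase luminescence. Each compound is applied at five concentrations for 48 h at 37 C with 5% CO2.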

[5] = system: CAOV3; test: as above; settings: Gynecologic cancer cell panel viability, ATPlite luminescence, 48 h; series mostly up to 57.5 µM
Method in brief: as §2

[6] = system: CASKI; test: as above; settings: Gynecologic cancer cell panel viability, ATPlite luminescence, 48 h; series mostly up to 57.5 µM
Method in brief: as §2

[7] = system: Es-2; test: as above; settings: Gynecologic cancer cell panel viability, ATPlite luminescence, 48 h; series mostly up to 57.5 µM
Method in brief: as §2

[8] = system: HeLa; test: as above; settings: Gynecologic cancer cell panel viability, ATPlite luminescence, 48 h; series mostly up to 57.5 µM
Method in brief: as §2

[9] = system: NIH3T3; test: qHTS assay to identify novel small-molecules to repurpose for Merkel cell carcinoma treatment (AID 1296009); settings: MCC and control cell lines, CellTiter-Glo viability, 72 h; at 44.8 µM (top of the series) unless noted; also: nearly all actives have a fitted effect of over 60% in size; also: potency is read from the fitted curve at half-maximal effect
Method in brief: as §1

[10] = system: MKL-1; test: as above; settings: MCC and control cell lines, CellTiter-Glo viability, 72 h; series mostly up to 46 µM
Method in brief: as §1

## Cc1ccc(Cl)c(Nc2ccccc2C(=O)O)c1Cl
[1]
  Potency: inactive
[2]
  Potency: inactive
[3]
  Potency: inactive
[4]
  Potency: inactive
[5]
  Potency: inactive
[6]
  Potency: inactive
[7]
  Potency: inactive
[8]
  Potency: inactive

## NC(=O)c1cn(Cc2c(F)cccc2F)nn1
[1]
  Potency: inactive
[2]
  Potency: inactive
[3]
  Potency: inactive
[4]
  Potency: inactive
[5]
  Potency: inactive
[6]
  Potency: inactive
[7]
  Potency: inactive

## c1ccc2c(c1)CCCC2C1=NCCN1 (configuration not stated)
[1]
  Potency: inactive
[9]
  outcome: inactive
[2]
  Potency: inactive
[3]
  Potency: inactive
[4]
  Potency: inactive
[5]
  Potency: inactive
[6]
  Potency: inactive
[7]
  Potency: inactive

## CCc1c(C)[nH]c2c1C(=O)C(CN1CCOCC1)CC2 (configuration not stated)
[1]
  Potency: 9.44 µM (active)
[9]
  outcome: inactive
[2]
  Potency: inactive
[4]
  Potency: inactive
[5]
  Potency: inactive
[6]
  Potency: inactive
[7]
  Potency: inactive
[8]
  Potency: inactive

## FC(F)(F)c1ccccc1-n1ccnc1
[1]
  Potency: inactive
[2]
  Potency: inactive
[3]
  Potency: inactive
[4]
  Potency: inactive
[5]
  Potency: inactive
[6]
  Potency: inactive
[7]
  Potency: inactive

## CC(=O)OCC1=C(C(=O)O)N2C(=O)[C@@H](NC(=O)Cc3cccs3)[C@H]2SC1
[1]
  Potency: inactive
[9]
  outcome: inactive
[2]
  Potency: inactive
[3]
  Potency: inactive
[4]
  Potency: inactive
[5]
  Potency: inactive
[6]
  Potency: inactive
[7]
  Potency: inactive
[8]
  Potency: inactive

## NC(=O)c1ncn([C@@H]2O[C@H](CO)[C@@H](O)[C@H]2O)c1O
[1]
  Potency: inactive
[2]
  Potency: inactive
[3]
  Potency: inactive
[4]
  Potency: inactive
[5]
  Potency: inactive
[6]
  Potency: inactive
[7]
  Potency: inactive
[8]
  Potency: inactive

## NC1=NCC2c3ccccc3Cc3ccccc3N12 (configuration not stated)
[1]
  Potency: inactive
[2]
  Potency: inactive
[3]
  Potency: inactive
[4]
  Potency: inactive
[5]
  Potency: inactive
[6]
  Potency: inactive
[7]
  Potency: inactive
[8]
  Potency: inactive

## NCCCNCCSP(=O)(O)O
[1]
  activity change, negative = cytotoxicity: 7.98% [at 9.22 µM]
[9]
  outcome: inactive [at 9.27 µM]
[2]
  activity change, negative = cytotoxicity: -0.378% [at 9.22 µM]
[3]
  activity change, negative = cytotoxicity: 14.2% [at 9.22 µM]
[4]
  activity change, negative = cytotoxicity: 4.43% [at 11.6 µM]
[5]
  activity change, negative = cytotoxicity: 4.48% [at 11.6 µM]
[6]
  activity change, negative = cytotoxicity: 0.847% [at 11.6 µM]
[7]
  activity change, negative = cytotoxicity: 6.18% [at 11.6 µM]
[8]
  activity change, negative = cytotoxicity: 7.86% [at 11.6 µM]

## C[C@]12CC[C@@H]3c4ccc(O)cc4C[C@@H](CCCCCCCCCS(=O)CCCC(F)(F)C(F)(F)F)[C@H]3[C@@H]1CC[C@@H]2O (some centres not stated)
[10]
  Potency: inactive
[3]
  Potency: inactive
[4]
  Potency: inactive
[5]
  Potency: inactive
[6]
  Potency: inactive
[7]
  Potency: inactive

## CN(C)C(=O)Oc1ccc[n+](C)c1
[1]
  Potency: inactive
[9]
  outcome: inactive
[2]
  Potency: inactive
[3]
  Potency: inactive
[4]
  Potency: inactive
[5]
  Potency: inactive
[6]
  Potency: inactive
[7]
  Potency: inactive
[8]
  Potency: inactive

## CCCNC(C)C(=O)Nc1ccccc1C (configuration not stated)
[1]
  Potency: inactive
[2]
  Potency: inactive
[3]
  Potency: inactive
[4]
  Potency: inactive
[5]
  Potency: inactive
[6]
  Potency: inactive
[7]
  Potency: inactive
[8]
  Potency: inactive

## C[C@]12CCC(=O)C=C1CC[C@@H]1[C@@H]2C(=O)C[C@@]2(C)[C@H]1CC[C@]2(O)C(=O)CO
[1]
  Potency: inactive
[2]
  Potency: inactive
[3]
  Potency: inactive
[4]
  Potency: inactive
[5]
  Potency: inactive
[6]
  Potency: inactive
[7]
  Potency: inactive

## CC(C)(Oc1ccc(CCNC(=O)c2ccc(Cl)cc2)cc1)C(=O)O
[1]
  Potency: inactive
[9]
  outcome: inactive
[2]
  Potency: inactive
[3]
  Potency: inactive
[4]
  Potency: inactive
[5]
  Potency: inactive
[6]
  Potency: inactive
[7]
  Potency: inactive

## COc1cc(C(=O)OCCCN2CCCN(CCCOC(=O)c3cc(OC)c(OC)c(OC)c3)CC2)cc(OC)c1OC
[10]
  Potency: inactive
[2]
  Potency: inactive
[4]
  Potency: inactive
[8]
  Potency: inactive

## CCCCNc1ccc(C(=O)OCCN(C)C)cc1
[1]
  Potency: inactive
[9]
  outcome: inactive
[2]
  Potency: inactive
[3]
  Potency: inactive
[4]
  Potency: inactive
[5]
  Potency: inactive
[6]
  Potency: inactive
[7]
  Potency: inactive
[8]
  Potency: inactive

## CCCCOCCOCCOCc1cc2c(cc1CCC)OCO2
[1]
  Potency: inactive
[2]
  Potency: inactive
[3]
  Potency: inactive
[4]
  Potency: inactive
[5]
  Potency: inactive
[6]
  Potency: inactive
[7]
  Potency: inactive

## CN(C)CCCN1c2ccccc2Sc2ccccc21
[10]
  Potency: inactive
[4]
  Potency: inactive
[5]
  Potency: inactive
[6]
  Potency: inactive
[7]
  Potency: inactive
[8]
  Potency: inactive

## Fc1ccc(C(c2ccc(F)cc2)N2CCN(C/C=C/c3ccccc3)CC2)cc1
[10]
  Potency: inactive
[2]
  Potency: inactive
[7]
  Potency: inactive
[8]
  Potency: inactive

## C[N+](C)(C)CCOC(=O)CCC(=O)OCC[N+](C)(C)C
[1]
  Potency: inactive
[9]
  outcome: inactive
[2]
  Potency: inactive
[3]
  Potency: inactive
[4]
  Potency: inactive
[5]
  Potency: inactive
[6]
  Potency: inactive
[7]
  Potency: inactive
[8]
  Potency: inactive

## NC(=O)N1c2ccccc2C=Cc2ccccc21
[1]
  Potency: inactive
[2]
  Potency: inactive
[3]
  Potency: inactive
[4]
  Potency: inactive
[5]
  Potency: inactive
[6]
  Potency: inactive
[7]
  Potency: inactive

## c1cnc(N2CCN(Cc3ccc4c(c3)OCO4)CC2)nc1
[1]
  Potency: inactive
[2]
  Potency: inactive
[3]
  Potency: inactive
[4]
  Potency: inactive
[5]
  Potency: inactive
[6]
  Potency: inactive
[7]
  Potency: inactive
[8]
  Potency: inactive

## CCCN(CCC)C(=O)C(CCC(=O)O)NC(=O)c1ccccc1 (configuration not stated)
[1]
  Potency: inactive
[2]
  Potency: inactive
[3]
  Potency: inactive
[4]
  Potency: inactive
[5]
  Potency: inactive
[6]
  Potency: inactive
[7]
  Potency: inactive
[8]
  Potency: inactive

## CN/C(=C\[N+](=O)[O-])NCCSCc1ccc(CN(C)C)o1
[1]
  Potency: inactive
[2]
  Potency: inactive
[3]
  Potency: inactive
[4]
  Potency: inactive
[5]
  Potency: inactive
[6]
  Potency: inactive
[7]
  Potency: inactive
[8]
  Potency: inactive

## CC(C)NNC(=O)c1ccncc1
[1]
  Potency: inactive
[9]
  outcome: inactive
[2]
  Potency: inactive
[3]
  Potency: inactive
[4]
  Potency: inactive
[5]
  Potency: inactive
[6]
  Potency: inactive
[7]
  Potency: inactive

## CN(C)CC[C@@H](c1ccc(Br)cc1)c1ccccn1
[1]
  Potency: inactive
[2]
  Potency: inactive
[3]
  Potency: inactive
[4]
  Potency: inactive
[5]
  Potency: inactive
[6]
  Potency: inactive
[7]
  Potency: inactive
[8]
  Potency: inactive

## c1cc(CN2CCCCC2)cc(OCCCNc2nc3ccccc3s2)c1
[10]
  Potency: inactive
[4]
  Potency: inactive
[5]
  Potency: inactive
[6]
  Potency: inactive
[7]
  Potency: inactive
[8]
  Potency: inactive

## COC(=O)C1=C(C)NC(C)=C(C(=O)OC(C)(C)CN(C)CCC(c2ccccc2)c2ccccc2)C1c1cccc([N+](=O)[O-])c1 (configuration not stated)
[10]
  Potency: 23.7 µM (active)
[4]
  Potency: inactive
[5]
  Potency: inactive
[6]
  Potency: inactive
[7]
  Potency: inactive

From PubChem BioAssay (NCATS)
